Measured values from PubChem BioAssay AID1626 (SRMLSC, 2009).
Screen size: about 220,000 compounds; about 2,000 (0.91%) were called active. About 2% were inconclusive and are not listed. The list is a sample of the results. Potency and affinity values are given separately. Unmarked numbers belong to inactive results. No stated cut-off is given here; in the data, inconclusive means inhibition above about 80% without an active follow-up result; inactive means below that; test concentration not stated here.

assay: M. tuberculosis H37Rv growth inhibitors, H37Rv strain (AID 1626); conditions: stronger effect = higher value, concentration not given here;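 further: bacteria incubated seven days before Alamar blue readout; 0% = bacteria only wells and 100% = bacteria with antibiotic wells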

Compound | inhibition
O=C(CCn1c(=O)oc2ccccc21)N(Cc1ccccc1)c1ccccc1 | -1.76%
Cc1nc2c(cnn2-c2ccccc2)c(=O)n1/N=C/c1ccccc1 | 3.66%
COc1ccc(C(=O)Cc2nnc(C)s2)c(OC)c1 | -1.08%
Cc1[nH]c2ccccc2c1-c1csc(NC(=O)CN2CCOCC2)n1 | 1.74%
O=C(COC(=O)c1cc(-c2ccccc2)nc2ccccc12)Nc1ccc2c(c1)OCO2 | -6.74%
O=C(COC(=O)c1c2c(nc3ccccc13)CCCC2)Nc1ccc2c(c1)OCO2 | 4.85%
COc1ccc(S(=O)(=O)N2CCCCCC2)cc1C(=O)OC(C)C(N)=O (stereo not given) | -6.24%
CCN(CCCNC(=O)C1CCCN(S(=O)(=O)c2cnc[nH]2)C1)c1ccccc1 (stereo not given) | -7.75%
COc1ccc(C)cc1NC(=O)C(OC(=O)C1CC1)c1ccccc1 (stereo not given) | 0.31%
COc1ccc(C(=O)OCC(=O)Nc2ccc(Cl)cn2)cc1 | -2.66%
O=C(COC(=O)c1ccccc1)Nc1ccc(Cl)cn1 | -1.7%
O=C(CCN1C(=O)S/C(=C\c2cccs2)C1=O)NC1=NCCS1 | -3.39%
COc1ccc(Nc2nc(N)nc(COc3ccc(OC)cc3)n2)cc1 | 3.88%
CCOC(=O)N1CCN(Cc2nc(N)nc(Nc3ccc(OCC)cc3)n2)CC1 | -0.7%
CCOc1ccc(NC(=O)CCN2CCN(c3ccccc3OC)CC2)cc1 | 7.58%
Nc1nc(CN2CCCCCC2)nc(Nc2ccccc2)n1 | 0.64%
COc1ccc(Nc2nc(N)nc(CCl)n2)cc1 | 63.6%
COc1cc(NC(=O)CCN2CCN(c3ccccc3F)CC2)cc(OC)c1 | -9.84%
Nc1nc(CN2CCN(Cc3ccccc3)CC2)nc(Nc2ccccc2)n1 | -0.83%
Nc1nc(CN2CCN(c3ccccc3F)CC2)nc(Nc2ccccc2)n1 | 55.9%
Cc1cc(Nc2ccc(C)c(Br)c2)n2nc(C)nc2n1 | -3.51%
Cc1cccn2c(=O)c(/C=N/O)c(Nc3ccccc3F)nc12 | -2.23%

Compound | inhibition
CCOC(=O)c1cccc(NC(=O)CN(c2ccc(C)cc2)S(=O)(=O)c2c(C)n[nH]c2C)c1 | -3.83%
COc1cccc(Nc2nc(N)nc(CCl)n2)c1 | 75.6%
Cc1ccc(Nc2nc(N)nc(CCl)n2)cc1 | 73.8%
COc1cnc(-c2ccccc2)nc1Sc1ccccc1 | -2.28%
FC(F)(F)c1cc(Sc2ccccc2)nc(-c2ccccn2)n1 | 4.07%
COc1cnc(N(C)C)nc1Sc1ccc(Cl)cc1 | -2.94%
COc1ccc(Sc2cc(C(F)(F)F)nc(-c3ccccn3)n2)cc1 | 4.59%
COc1cccc(-c2nc(-c3ccccn3)no2)c1OC | -1.55%
Cc1ccc(SCc2nc(-c3ccccn3)no2)cc1 | 11.6%
CCOC(=O)CSc1nc(-c2ccccn2)ncc1OC | 10.3%
COc1ccccc1-c1nc(-c2ccccn2)no1 | 0.6%
c1ccc2c(N3CCCCC3)nnc(N3CCCCC3)c2c1 | -2.8%
Cc1nc(-c2ccccc2)sc1C1(C)CC(c2ccc(C#N)cc2)=NO1 (stereo not given) | -5.09%
Cc1cnc(C(=O)OCC(=O)Nc2cc(Cl)cc(Cl)c2)cn1 | -2.03%
CC(=O)N1CCC2(CC1)CC(=O)c1cc(OCC(=O)NCc3ccc(C)cc3)ccc1O2 | 4.89%
CCOc1ccc(Cc2noc3c2C(=O)CC(C)(C)C3)cc1OCC | 5.77%
O=C(CNc1cc(S(=O)(=O)N2CCCC2)ccc1OCC(F)(F)F)Nc1cc(Cl)cc(Cl)c1 | 0.25%
CCC12CN3CCN(CC(C3)C1O)C2 (stereo not given) | -8.91%
CCOC(=O)C(NC(=O)CC(C)C)(Nc1sc(C)c(CC)c1C#N)C(F)(F)F (stereo not given) | -1.9%
OC(CNCc1cccc(Cl)c1)c1ccccc1 (stereo not given) | 6.44%
NCC(c1ccccc1)c1c[nH]c2ccccc12 (stereo not given) | -2.1%
COc1ccc(C2=NCCn3cccc32)c(OC)c1 | 4.72%

Compound | inhibition
Cc1ccn2c(Nc3ccccc3C)c(-c3cccnc3)nc2c1 | 3.46%
Cc1ccn2c(NC3CCCC3)c(-c3cccs3)nc2c1 | -6.97%
Cc1ccn2c(Nc3ccc4c(c3)OCO4)c(-c3ccccn3)nc2c1 | 12.5%
Cc1ccc(Nc2c(-c3ccccc3)nc3cnccn23)cc1 | 3.65%
Cc1ccccc1Nc1c(-c2cccnc2)nc2ccccn12 | 3.53%
Cc1ccn2c(NC3CCCC3)c(-c3ccncc3)nc2c1 | -0.8%
Cc1ccn2c(Nc3ccccc3C)c(-c3ccncc3)nc2c1 | -1.59%
Cc1ccc(-c2nc3ncccn3c2Nc2ccccc2C)o1 | 10.9%
CCOc1ccccc1NC(=O)CN1C(=O)COc2ccc(Cl)cc21 | -3.19%
Cc1cc(CNC(=O)Cn2nc(C)c([N+](=O)[O-])c2C)c2ccccc2n1 | -7.05%
Oc1cccnc1CCc1ccccc1 | -10.6%
CCOC(=O)c1sc(NC(=O)c2ccc(C)o2)nc1C | 2.75%
CCCn1nnc(NC(=O)c2cccnc2Cl)n1 | 7.01%
Cc1cc(NC(=O)CSc2nc(C3CCCCC3)nc3ccccc23)no1 | 7.18%
Nc1c(-c2ccccc2)cnc2cc(-c3ccccc3)nn12 | 4.02%
Cc1ccc(-c2nc3cnccn3c2Nc2ccccc2)o1 | 9.96%
Cc1ccn2c(NCc3ccccc3)c(-c3cccs3)nc2c1 | 6.23%
CCOc1ccccc1NC(=O)NC1(C(=O)N2CCOCC2)CCCCC1 | -10.7%
O=C(CSCc1ccco1)c1cccs1 | -1.66%
O=C(CSc1nnc(-c2ccc(O)cc2)n1Cc1ccco1)c1cccs1 | 2.2%
O=S(=O)(c1cccc2cccnc12)N1CCN(Cc2ccc3c(c2)OCO3)CC1 | -5.89%
